Compounds with a hit are over-represented: about 10% of the library has one in this group of screens.
JMJD2A Tudor inh – inhibitors of human JMJD2A Tudor domain; 390,000 compounds, 4.4% hits; Potency, µM (titrated, usually from 114 µM), actives largely listed as inhibitors; O75164; AlphaScreen JMJD2A-Tudor / H3K4me3 peptide binding; note: nearly all actives have a fitted effect of over 50% in size
G9a block – G9a (human) methyltransferase inhibition | 350,000 compounds, 8.8% hits | Potency, µM (highest dose often 102 µM), most hits filed as inhibitors | G9a H3K9 monomethylation, AlphaScreen, 2 h | Q96KQ7; note: nearly all actives have a fitted effect of over 75% in size
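G9a (20 nM) was preincubated 15 min with compound, then reacted 2 h at room temperature with 500 nM biotin-H3K9 peptide and 20 µM SAM. Monomethyl-H3K9 detected by AlphaScreen using anti-H3K9me1 antibody.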
BAZ2B block – inhibitors of human BAZ2B bromodomain. Q9UIF8. AlphaScreen BAZ2B-H3K14Ac peptide displacement. Potency, µM (top dose mostly 114 µM), most hits filed as inhibitors. 360,000 compounds, 4.4% hits. AID 504333; note: nearly all actives have a fitted effect of over 60% in size
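AlphaScreen luminescence quantifies BAZ2B engagement of H3K14Ac peptide; the protein and biotinylated peptide are both at 50 nM final, buffer PBS pH 7.4 with 0.01% Tween-20, all steps at room temperature.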
HP1b chromo inh – blocks HP1-beta chromodomain binding to methylated histone tails; P83916; AlphaScreen HP1-beta / biotin-H3K9me3 peptide binding; Potency, µM (highest dose often 114 µM), most hits filed as inhibitors; 390,000 compounds, 0.56% hits; AID 540317; note: nearly all actives have a fitted effect of over 70% in size
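Compound inhibition of the preformed complex between 50 nM HP1-beta and 50 nM biotinylated H3K9me3 peptide was read by AlphaScreen. Buffer was PBS pH 7.4 with 0.01% Tween-20. Incubations ran 30 min at room temperature, with 10 ug/mL donor/acceptor beads.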
GLS inhibitor – inhibitors of human glutaminase (GLS) | GLS enzymatic activity, qHTS titration | Potency, µM (highest dose often 45.5 µM), hits mostly inhibitors | 410,000 compounds, 0.21% hits
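Read-out is an Amplex red fluorescence increase coupled through glutamate oxidase and HRP, measured before and after 30 min room-temperature incubation. hKGA is in 45 mM KH2PO4 (pH 8.2) with 0.02% Tween-20; glutamine added as 1mM solution.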
Large screens that a line does not name were inactive. Calls come from the whole dose curve; as a rule, active = well fitted curve in the direction sought with a large enough effect; inconclusive = small, poorly fitted or top-dose-only effect, or another doubt; inactive = no such curve, though single readings can be large; an effect the other way counts as inactive or inconclusive.

CCc1cc(C(c2ccccn2)N2CCN(C)CC2)c(NC(=O)c2ccccc2)s1 (stereo not drawn)	JMJD2A Tudor inh inconclusive, G9a block 39.8µM
COc1ccc(N=Cc2nc(-c3ccco3)oc2O)cc1	G9a block inconclusive
O=C(c1cccc(F)c1)N1CCC2(CC1)CN(c1ncccn1)C2	none (no result: JMJD2A Tudor inh, BAZ2B block, HP1b chromo inh, GLS inhibitor)
COc1ccc(CCNc2nc(-c3ccc(F)cc3)c(CC(=O)O)s2)cc1OC	G9a block 7.08µM, HP1b chromo inh inconclusive, GLS inhibitor 11.2µM
Cc1ccccc1CC(=O)Nc1sc(C(C)C)cc1C(=O)N1CCOCC1	none
COc1ccccc1OCC(=O)NNc1c2ccccc2nc2ccccc12	JMJD2A Tudor inh inconclusive, G9a block 35µM, BAZ2B block inconclusive
COc1ccc(NC(C)=O)cc1NC(=O)CSc1nnc(C2CCCCC2)n1N	none (no result: G9a block)
C=CCn1c(O)c(C=Nc2ccccc2)sc1=S	G9a block 50.1µM
CC(/C=C1\SC(=S)N(c2ccc(C(=O)O)cc2)C1=O)=C\c1ccccc1	JMJD2A Tudor inh 45µM, G9a block 32µM, BAZ2B block 22µM, HP1b chromo inh inconclusive, GLS inhibitor inconclusive
Cc1ccccc1OCC(O)CN1CCN(C)CC1 (stereo not drawn)	G9a block 50µM, BAZ2B block inconclusive
CNS(=O)(=O)c1cn(CC(=O)N2CCN(c3ccccc3F)CC2)cc1S(=O)(=O)NC	G9a block inconclusive
Cn1nc(C(C)(C)C)cc1C(=O)N1CCCC(c2cc(C(=O)Nc3ccccc3Cl)no2)C1 (stereo not drawn)	none (no result: JMJD2A Tudor inh, G9a block, BAZ2B block, HP1b chromo inh)
O=C1c2cc(Br)ccc2N(Cc2ccc(Br)cc2)S(=O)(=O)C1c1cc(Cl)c(Cl)cc1[N+](=O)[O-] (stereo not drawn)	JMJD2A Tudor inh 35µM, HP1b chromo inh inconclusive (no result: G9a block, BAZ2B block)
COc1ccc(NC(=O)C2C3CCC(O3)C2C(=O)O)c(C)c1 (stereo not drawn)	none
C=CCNc1nc(N)c(C(=O)c2ccc3c(c2)OCO3)s1	G9a block 50.1µM, BAZ2B block inconclusive
CCN(c1ccccc1C)S(=O)(=O)c1nnc(NC(=O)c2ccc(OC)c(OC)c2)s1	none
CCSc1nc2ccccc2n1S(=O)(=O)c1ccccc1	G9a block 50µM
COC(=O)c1ccc[n+](CC(=O)Nc2ccc(OC(F)F)cc2)c1	JMJD2A Tudor inh inconclusive, G9a block 44.7µM, HP1b chromo inh inconclusive
O=C(CSc1ccc(Cl)cc1)Nc1nnc(-c2ccco2)o1	JMJD2A Tudor inh inconclusive, BAZ2B block 50.1µM
Cc1ccnc(NC(c2ccncc2)c2c(C)[nH]c3ccccc23)c1 (stereo not drawn)	G9a block 10µM, BAZ2B block inconclusive
CCCCCCCCCc1nc2sc3c(c2c(=O)n1NC(=O)c1ccccc1[N+](=O)[O-])CC(C)(C)OC3	JMJD2A Tudor inh inconclusive, G9a block 70.8µM
O=C(Cn1nc(-c2ccccc2)c2cnc3ccccc3c21)Nc1ccccc1	none
Cc1oc2ccc(O)c(CN3CCCCCC3)c2c1C(=O)Nc1cccc(Cl)c1C	none
Cc1oc2c(cc(NS(=O)(=O)c3ccc4c5c(cccc35)C(=O)N4)c3ccccc32)c1C(=O)OC(C)C	G9a block 20µM
CC(=O)NC(c1ccc(F)c(F)c1)c1nc(-c2ccccc2)cs1 (stereo not drawn)	none (no result: JMJD2A Tudor inh, G9a block, BAZ2B block, HP1b chromo inh)
O=C1Nc2ccccc2N2CCCC12 (stereo not drawn)	G9a block 20µM (no result: JMJD2A Tudor inh, HP1b chromo inh, GLS inhibitor)
Cc1ccc(C(=O)N/N=C\c2ccccn2)cn1	JMJD2A Tudor inh 79µM, BAZ2B block inconclusive
O=C1NC(=Nc2ccccc2)S/C1=C/c1cccs1	JMJD2A Tudor inh inconclusive, G9a block inconclusive (no result: BAZ2B block)
CC1CCN(CCOCCOc2ccccc2-c2ccccc2)CC1	JMJD2A Tudor inh 3.2µM, G9a block 28µM, BAZ2B block inconclusive, HP1b chromo inh inconclusive
S=c1[nH]nc(-c2ccco2)n1-c1ccccc1Cl	JMJD2A Tudor inh 5.01µM, G9a block inconclusive
O=C1Nc2cc(S(=O)(=O)N3CCCC3)ccc2N2CCCC12 (stereo not drawn)	G9a block 22µM, BAZ2B block inconclusive
CCOc1ccc2nc(SCC(=O)NCc3ccccc3)[nH]c2c1	none
O=S(=O)(O)c1c(NS(=O)(=O)c2ccccc2)ccc2ccccc12	JMJD2A Tudor inh 89.1µM (no result: G9a block, BAZ2B block, GLS inhibitor)
O=S(=O)(Cc1ccccc1Cl)NCCc1ccccc1	none
O=C(NNc1ccc(F)cc1F)c1c(F)cccc1Cl	none
Cc1ccc(C(=O)Nc2ccc3c(c2)C(=O)N(C)C3=O)c(C)c1	none
CC(C)(C)c1ccc(S(=O)(=O)c2cnc(SCC(=O)Nc3ccc4c(c3)OCCO4)[nH]c2=O)cc1	BAZ2B block inconclusive
CN(C(=O)c1cc2c(=O)oc3ccccc3c2s1)c1ccc(F)cc1	G9a block inconclusive
